# According to ChEMBL document CHEMBL1961873, “Compounds: GSK PKIS; Assays: Nanosyn kinase panel” (2012):
# Assays:
# [1] = target: Dual specificity protein kinase CLK3 (Homo sapiens) (UniProt P49761); settings: at 1 µM;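 further: each value is the mean inhibition of CLK3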
# [2] = target: Dual specificity tyrosine-phosphorylation-regulated kinase 1A (Homo sapiens) (UniProt Q13627); settings: at 0.1 µM
# [3] = target: Dual specificity tyrosine-phosphorylation-regulated kinase 1A (Homo sapiens) (UniProt Q13627); settings: at 1 µM
# [4] = target: Dual specificity tyrosine-phosphorylation-regulated kinase 1B (Homo sapiens) (UniProt Q9Y463); settings: at 0.1 µM
# Dual specificity tyrosine-phosphorylation-regulated kinase 1B (Homo sapiens), sequence (Q9Y463 whole entry, looked up): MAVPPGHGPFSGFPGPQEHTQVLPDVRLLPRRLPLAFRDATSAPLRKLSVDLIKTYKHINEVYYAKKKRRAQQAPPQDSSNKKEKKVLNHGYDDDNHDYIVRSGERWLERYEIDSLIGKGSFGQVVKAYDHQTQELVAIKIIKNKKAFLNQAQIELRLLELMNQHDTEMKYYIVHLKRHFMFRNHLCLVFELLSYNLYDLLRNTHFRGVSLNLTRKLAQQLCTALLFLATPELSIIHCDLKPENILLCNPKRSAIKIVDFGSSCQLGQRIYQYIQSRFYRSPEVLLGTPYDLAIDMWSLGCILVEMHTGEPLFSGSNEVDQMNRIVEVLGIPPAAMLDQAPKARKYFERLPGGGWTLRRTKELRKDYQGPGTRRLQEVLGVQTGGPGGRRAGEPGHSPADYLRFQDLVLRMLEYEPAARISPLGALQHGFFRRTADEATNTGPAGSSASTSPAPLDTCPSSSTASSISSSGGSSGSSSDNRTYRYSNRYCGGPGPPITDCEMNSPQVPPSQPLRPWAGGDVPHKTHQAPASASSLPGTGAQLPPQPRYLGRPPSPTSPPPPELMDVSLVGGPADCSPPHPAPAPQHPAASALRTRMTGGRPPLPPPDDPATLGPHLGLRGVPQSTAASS
# [5] = target: Dual specificity tyrosine-phosphorylation-regulated kinase 1B (Homo sapiens) (UniProt Q9Y463); settings: at 1 µM
# [6] = target: T1, Dual specificity tyrosine-phosphorylation-regulated kinase 2 (Homo sapiens) (UniProt Q92630); settings: at 0.1 µM
# T1 sequence (whole entry): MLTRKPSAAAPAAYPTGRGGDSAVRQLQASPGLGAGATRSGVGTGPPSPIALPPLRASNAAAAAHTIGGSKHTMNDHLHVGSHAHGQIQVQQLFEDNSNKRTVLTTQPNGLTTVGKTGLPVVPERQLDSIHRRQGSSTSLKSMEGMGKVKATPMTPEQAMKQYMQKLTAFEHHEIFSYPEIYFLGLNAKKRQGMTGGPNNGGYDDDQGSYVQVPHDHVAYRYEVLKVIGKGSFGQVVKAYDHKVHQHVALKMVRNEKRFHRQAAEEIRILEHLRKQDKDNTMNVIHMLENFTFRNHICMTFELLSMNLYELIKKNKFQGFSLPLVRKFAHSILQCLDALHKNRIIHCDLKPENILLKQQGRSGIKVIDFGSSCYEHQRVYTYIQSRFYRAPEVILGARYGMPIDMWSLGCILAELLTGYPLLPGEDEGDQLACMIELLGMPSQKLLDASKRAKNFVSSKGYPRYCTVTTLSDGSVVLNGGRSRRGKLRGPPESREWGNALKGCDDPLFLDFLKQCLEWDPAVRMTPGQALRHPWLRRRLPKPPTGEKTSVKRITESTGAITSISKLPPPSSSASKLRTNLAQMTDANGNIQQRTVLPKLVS
# [7] = target: T1, Dual specificity tyrosine-phosphorylation-regulated kinase 2 (Homo sapiens); settings: at 1 µM
# [8] = target: Glycogen synthase kinase-3 alpha (Homo sapiens) (UniProt P49840); settings: at 0.1 µM
# Glycogen synthase kinase-3 alpha (Homo sapiens), sequence (P49840 2-483 limits assumed): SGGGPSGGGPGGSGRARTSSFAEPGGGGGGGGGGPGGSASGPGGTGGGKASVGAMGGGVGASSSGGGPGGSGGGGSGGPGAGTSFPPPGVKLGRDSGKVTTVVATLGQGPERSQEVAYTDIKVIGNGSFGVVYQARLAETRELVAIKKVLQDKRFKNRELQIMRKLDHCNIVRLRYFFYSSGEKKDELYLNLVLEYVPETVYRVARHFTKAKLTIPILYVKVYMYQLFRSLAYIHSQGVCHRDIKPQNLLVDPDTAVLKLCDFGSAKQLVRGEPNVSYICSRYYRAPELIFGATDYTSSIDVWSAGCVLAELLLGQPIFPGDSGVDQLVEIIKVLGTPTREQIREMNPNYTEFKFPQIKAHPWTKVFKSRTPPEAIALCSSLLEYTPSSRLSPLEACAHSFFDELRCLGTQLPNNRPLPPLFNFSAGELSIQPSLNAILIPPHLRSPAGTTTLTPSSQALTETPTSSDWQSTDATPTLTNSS
# [9] = target: Glycogen synthase kinase-3 alpha (Homo sapiens) (UniProt P49840); settings: at 1 µM
# [10] = target: Glycogen synthase kinase-3 beta (Homo sapiens) (UniProt P49841); settings: at 0.1 µM
# Glycogen synthase kinase-3 beta (Homo sapiens), sequence (P49841 whole entry, looked up): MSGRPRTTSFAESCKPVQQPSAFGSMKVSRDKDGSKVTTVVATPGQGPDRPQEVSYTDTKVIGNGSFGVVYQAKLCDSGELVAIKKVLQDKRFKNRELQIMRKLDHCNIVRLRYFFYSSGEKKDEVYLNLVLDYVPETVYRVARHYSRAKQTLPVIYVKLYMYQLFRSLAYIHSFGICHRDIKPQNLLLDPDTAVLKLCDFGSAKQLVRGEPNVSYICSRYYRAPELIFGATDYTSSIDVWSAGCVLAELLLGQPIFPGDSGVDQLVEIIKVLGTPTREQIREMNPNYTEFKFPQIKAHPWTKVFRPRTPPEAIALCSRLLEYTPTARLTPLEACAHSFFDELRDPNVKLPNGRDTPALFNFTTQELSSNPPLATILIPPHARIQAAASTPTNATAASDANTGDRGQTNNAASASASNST
# [11] = target: Glycogen synthase kinase-3 beta (Homo sapiens) (UniProt P49841); settings: at 1 µM
# [12] = target: Homeodomain-interacting protein kinase 1 (Homo sapiens) (UniProt Q86Z02); settings: at 0.1 µM
# Homeodomain-interacting protein kinase 1 (Homo sapiens), sequence (Q86Z02 whole entry, looked up): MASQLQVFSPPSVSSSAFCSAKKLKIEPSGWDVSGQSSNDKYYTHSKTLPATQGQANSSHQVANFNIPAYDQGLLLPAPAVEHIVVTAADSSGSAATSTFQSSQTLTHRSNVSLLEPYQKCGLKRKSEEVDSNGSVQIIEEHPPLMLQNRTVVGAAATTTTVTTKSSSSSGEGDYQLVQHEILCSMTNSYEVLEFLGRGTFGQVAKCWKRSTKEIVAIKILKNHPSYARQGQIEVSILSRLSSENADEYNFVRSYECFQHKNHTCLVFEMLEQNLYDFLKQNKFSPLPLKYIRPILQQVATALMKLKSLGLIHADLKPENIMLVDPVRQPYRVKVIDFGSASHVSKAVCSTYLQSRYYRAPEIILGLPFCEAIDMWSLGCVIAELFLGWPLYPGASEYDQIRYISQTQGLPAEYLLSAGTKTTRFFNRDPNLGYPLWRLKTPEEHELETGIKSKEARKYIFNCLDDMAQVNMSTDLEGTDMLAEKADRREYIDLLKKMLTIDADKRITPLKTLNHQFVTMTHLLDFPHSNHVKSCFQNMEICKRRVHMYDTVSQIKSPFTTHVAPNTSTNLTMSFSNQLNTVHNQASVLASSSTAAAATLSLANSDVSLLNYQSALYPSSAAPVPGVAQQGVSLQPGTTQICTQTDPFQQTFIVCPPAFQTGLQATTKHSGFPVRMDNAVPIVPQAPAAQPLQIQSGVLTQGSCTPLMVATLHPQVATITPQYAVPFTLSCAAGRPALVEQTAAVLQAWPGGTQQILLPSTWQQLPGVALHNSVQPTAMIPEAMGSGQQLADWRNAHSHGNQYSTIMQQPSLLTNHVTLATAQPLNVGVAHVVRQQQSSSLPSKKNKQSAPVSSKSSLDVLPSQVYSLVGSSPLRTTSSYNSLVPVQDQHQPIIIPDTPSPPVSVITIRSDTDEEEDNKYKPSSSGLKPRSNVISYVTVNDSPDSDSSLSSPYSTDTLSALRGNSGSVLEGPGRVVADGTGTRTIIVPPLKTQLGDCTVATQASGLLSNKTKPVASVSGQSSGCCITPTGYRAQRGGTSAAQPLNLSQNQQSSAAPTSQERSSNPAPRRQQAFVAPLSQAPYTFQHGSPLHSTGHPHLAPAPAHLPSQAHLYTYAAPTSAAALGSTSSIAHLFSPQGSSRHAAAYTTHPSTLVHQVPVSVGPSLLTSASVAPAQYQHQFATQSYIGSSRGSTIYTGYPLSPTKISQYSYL
# [13] = target: Homeodomain-interacting protein kinase 1 (Homo sapiens) (UniProt Q86Z02); settings: at 1 µM
# [14] = target: T2, Homeodomain-interacting protein kinase 4 (Homo sapiens) (UniProt Q8NE63); settings: at 0.1 µM
# T2 sequence (whole entry): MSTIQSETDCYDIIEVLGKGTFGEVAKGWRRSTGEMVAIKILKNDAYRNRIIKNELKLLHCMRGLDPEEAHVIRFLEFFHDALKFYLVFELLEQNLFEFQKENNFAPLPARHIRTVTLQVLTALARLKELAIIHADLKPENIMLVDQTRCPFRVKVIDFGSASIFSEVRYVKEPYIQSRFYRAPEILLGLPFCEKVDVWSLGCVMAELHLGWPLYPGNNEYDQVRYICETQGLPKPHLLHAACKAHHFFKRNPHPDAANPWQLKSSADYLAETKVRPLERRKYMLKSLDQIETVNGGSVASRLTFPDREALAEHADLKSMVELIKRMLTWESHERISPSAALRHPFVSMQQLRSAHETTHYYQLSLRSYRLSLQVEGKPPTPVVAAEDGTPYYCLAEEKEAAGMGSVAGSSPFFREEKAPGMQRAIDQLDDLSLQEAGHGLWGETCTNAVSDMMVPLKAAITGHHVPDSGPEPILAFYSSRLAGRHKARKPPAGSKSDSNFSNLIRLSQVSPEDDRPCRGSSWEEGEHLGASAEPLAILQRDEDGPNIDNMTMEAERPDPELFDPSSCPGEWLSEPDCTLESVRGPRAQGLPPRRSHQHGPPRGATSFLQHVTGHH
# [15] = target: T2, Homeodomain-interacting protein kinase 4 (Homo sapiens); settings: at 1 µM
# [16] = target: Mitogen-activated protein kinase 9 (Homo sapiens) (UniProt P45984); settings: at 0.1 µM
# Mitogen-activated protein kinase 9 (Homo sapiens), sequence (P45984 whole entry, looked up): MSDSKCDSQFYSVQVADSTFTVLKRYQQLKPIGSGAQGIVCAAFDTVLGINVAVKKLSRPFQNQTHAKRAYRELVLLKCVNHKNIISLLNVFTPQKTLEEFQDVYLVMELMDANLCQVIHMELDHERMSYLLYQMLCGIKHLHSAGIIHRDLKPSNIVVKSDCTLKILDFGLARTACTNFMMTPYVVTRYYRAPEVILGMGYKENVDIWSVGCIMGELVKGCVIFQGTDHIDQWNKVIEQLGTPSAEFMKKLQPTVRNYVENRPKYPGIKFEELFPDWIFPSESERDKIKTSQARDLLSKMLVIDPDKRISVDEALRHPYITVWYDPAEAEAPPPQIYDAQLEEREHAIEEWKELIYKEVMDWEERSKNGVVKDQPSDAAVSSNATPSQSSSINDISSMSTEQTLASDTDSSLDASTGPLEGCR
# [17] = target: Mitogen-activated protein kinase 9 (Homo sapiens) (UniProt P45984); settings: at 1 µM
# [18] = target: Mitogen-activated protein kinase 1 (Homo sapiens) (UniProt P28482); settings: at 0.1 µM
# Mitogen-activated protein kinase 1 (Homo sapiens), sequence (P28482 whole entry): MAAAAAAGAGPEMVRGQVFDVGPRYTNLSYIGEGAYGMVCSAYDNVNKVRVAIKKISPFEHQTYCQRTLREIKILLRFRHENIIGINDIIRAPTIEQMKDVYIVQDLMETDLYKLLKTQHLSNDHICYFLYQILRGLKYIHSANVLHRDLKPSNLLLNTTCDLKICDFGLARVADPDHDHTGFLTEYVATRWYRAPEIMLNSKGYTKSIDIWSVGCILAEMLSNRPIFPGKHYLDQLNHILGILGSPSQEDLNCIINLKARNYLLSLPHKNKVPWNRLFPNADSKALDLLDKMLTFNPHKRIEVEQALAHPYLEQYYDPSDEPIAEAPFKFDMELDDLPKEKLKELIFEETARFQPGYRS
# [19] = target: Mitogen-activated protein kinase 1 (Homo sapiens) (UniProt P28482); settings: at 1 µM
# [20] = target: Mitogen-activated protein kinase 3 (Homo sapiens) (UniProt P27361); settings: at 0.1 µM;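 further: each value is a mean inhibition figure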
# Mitogen-activated protein kinase 3 (Homo sapiens), sequence (P27361 whole entry): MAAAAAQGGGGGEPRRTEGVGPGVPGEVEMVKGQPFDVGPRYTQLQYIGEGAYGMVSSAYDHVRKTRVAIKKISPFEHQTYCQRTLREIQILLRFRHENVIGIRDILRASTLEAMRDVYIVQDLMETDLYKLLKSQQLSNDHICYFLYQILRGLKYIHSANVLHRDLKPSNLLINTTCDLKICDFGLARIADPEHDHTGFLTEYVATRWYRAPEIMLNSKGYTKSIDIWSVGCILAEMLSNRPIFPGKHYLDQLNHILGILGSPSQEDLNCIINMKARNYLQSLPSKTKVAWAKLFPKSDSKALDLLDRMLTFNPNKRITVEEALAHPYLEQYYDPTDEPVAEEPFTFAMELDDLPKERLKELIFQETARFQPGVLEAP
# Dual specificity protein kinase CLK3 (Homo sapiens), sequence (P49761 whole entry, looked up): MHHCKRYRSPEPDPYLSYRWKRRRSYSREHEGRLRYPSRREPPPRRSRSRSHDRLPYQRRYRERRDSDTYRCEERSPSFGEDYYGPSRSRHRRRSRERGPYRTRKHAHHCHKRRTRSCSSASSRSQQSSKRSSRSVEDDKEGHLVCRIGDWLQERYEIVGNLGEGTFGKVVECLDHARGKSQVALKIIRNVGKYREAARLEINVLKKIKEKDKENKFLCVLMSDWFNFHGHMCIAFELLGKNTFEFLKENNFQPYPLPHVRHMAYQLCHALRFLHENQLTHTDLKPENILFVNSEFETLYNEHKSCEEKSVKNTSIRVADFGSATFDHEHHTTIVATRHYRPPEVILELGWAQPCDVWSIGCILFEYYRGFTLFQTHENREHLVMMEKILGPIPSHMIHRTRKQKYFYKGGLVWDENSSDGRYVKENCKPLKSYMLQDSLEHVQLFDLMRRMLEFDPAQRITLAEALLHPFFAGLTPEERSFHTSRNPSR
SMILES,inhibition [1] [%],inhibition [2] [%],inhibition [3] [%],inhibition [4] [%],inhibition [5] [%],inhibition [6] [%],inhibition [7] [%],inhibition [8] [%],inhibition [9] [%],inhibition [10] [%],inhibition [11] [%],inhibition [12] [%],inhibition [13] [%],inhibition [14] [%],inhibition [15] [%],inhibition [16] [%],inhibition [17] [%],inhibition [18] [%],inhibition [19] [%],inhibition [20] [%]
OCCCNc1nccc(-c2c(-c3ccc(F)cc3)nn3cc(C(F)(F)F)ccc23)n1,0.7,1.47,6.36,1.89,3.86,2.33,3.97,7.04,18.2,8.01,31.2,-0.49,3.61,3.13,6.59,14.8,59.7,1.24,7.07,1.68
NS(=O)(=O)c1ccc(N/N=C2\C(=O)Nc3cccc(CCc4ccncc4)c32)cc1,1.36,1.69,4.28,1.6,6.1,-0.67,-1.25,49.5,68,34.1,56.4,-0.6,2.62,0.72,1.64,-0.3,1.61,0.92,0.88,-0.55
O=C(O[C@H]1CN[C@H](C#Cc2cc3ncnc(Nc4ccc5c(ccn5Cc5cc(F)ccc5F)c4)c3s2)C1)N1CCOCC1,1.89,2.29,4.73,0.4,-1.92,3.27,2.77,3.38,6.08,1.76,5.52,0.14,-1.46,0.47,2.6,5.66,5.74,3.73,5.12,4.98
CS(=O)(=O)CCNCc1ccoc1-c1ccc2ncnc(Nc3ccc(OCc4ccccc4)cc3)c2c1,-0.94,1.18,2.26,-1.48,-0.06,0.79,-1.66,4.65,5.47,2.8,4.28,-3.84,0.14,0.57,2.87,1.1,1.84,0.72,2.14,0.52
CS(=O)(=O)Nc1ccc(-c2ccc3c(NC(=O)C4CC4)n[nH]c3c2)cc1,4.08,1.29,6.04,-0.26,2.94,2.37,2.73,2.08,7.33,1.51,5.37,-0.91,5.67,0.27,5.43,2.01,3.22,4.95,1.75,2.3
NC(=O)c1ccc2c(-c3ccnc(NCCCO)n3)c(-c3ccc(F)cc3)nn2c1,2.71,7.25,8.12,5.14,5.25,3.28,5.26,3.74,19.6,7.03,41.3,1.65,4.85,5.71,7.94,38,82.2,1.98,14.9,4.06
CCS(=O)(=O)c1ccc(OC)c(Nc2ncc(-c3cccc(C(C)=O)c3)o2)c1,5.96,6.12,35.4,4.09,33.2,2.2,5.6,3.75,11.3,4.38,12.4,5.49,23,5.03,27.3,-1.02,1.43,4.9,3.99,2.3
CNC(=O)c1ncccc1Nc1nc(Nc2cc3c(cc2OC)CCCN3C(=O)CN(C)C)nc2[nH]ccc12,4.34,3.21,12.5,0.36,8.48,3.42,8.03,7.2,15.6,6.12,14.6,3.08,22.2,3.67,13.5,3.07,9.19,3.01,6.21,2.44
COc1ccc(Nc2ncc(-c3ccccc3)o2)cc1OC,5.65,8.15,12,9,10.9,0.67,2.48,8.4,38.4,7.94,33,8.4,28.6,3.61,22.6,2.69,8.77,-0.07,1.54,1.12
O=C(Nc1n[nH]c2nnc(-c3cccnc3)cc12)C1CC1,1.3,73.8,93.2,69.1,81,20.6,75,80.5,82.4,80,81.5,33.6,74,0.58,8.84,0.33,1.3,0.58,2.75,0.53
Cc1c2ccc(N(C)c3ccnc(Nc4cccc(S(N)(=O)=O)c4)n3)cc2nn1C,1.11,-1.03,1.54,-3.31,-2.73,2.38,2.71,-0.44,6.37,-0.25,10.7,-4.42,-0.84,-0.24,10.6,3.51,7.66,4.96,5.77,5.75
Cc1cc(O)cc(C)c1/C=C/c1cncc(C(N)=O)c1,3.45,2.36,6.61,0.87,2.81,1.62,3.99,1.54,4.08,1.76,1.95,0.55,3.38,0.22,1.54,1.69,2.53,1.25,2.53,0.31
FC(F)(F)CNc1nccc(-c2cnn3ncccc23)n1,2.91,14.6,60.1,16.1,59,2.04,14.3,3.64,7.01,2.33,6.02,0.25,10.2,-0.95,3.01,2.29,4.42,3.24,5.24,1.95
